# Pf growth 96h: Primary qHTS for delayed death inhibitors of the malarial parasite plastid, 96 hour incubation; Potency, µM (series often up to 28.7 µM), usual class: inhibitors; 6.9% of 320,000 active; P. falciparum luciferase reporter growth, 96 h
#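 P. falciparum expressing integrated firefly luciferase grown in erythrocytes (2% hematocrit, 0.05% parasitemia final) with compounds for 96 hours at 37 C, 5% CO2. Growth inhibition read as loss of luminescence after adding luciferase detection reagent.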
# SARS PLP yeast: qHTS of Yeast-based Assay for SARS-CoV PLP. AID 485353, 2010. 0.19% of 330,000 active. S. cerevisiae expressing SARS-CoV PLpro, growth rescue. Potency, µM (series often up to 32.9 µM), actives largely listed as activators; calls by dose curve; also: nearly all actives have a fitted effect of over 55% in size
# HCMV antiviral: qHTS Assay for inhibitors of the human cytomegalovirus (HCMV). HFF cells, HCMV-luciferase reporter, 72 h; hits give low values. activity change, negative = inhibition, % at 57.5 µM. 4.5% of 410,000 active; in the data active = activity change below about -60%; inconclusive = no clear call, values can overlap the other calls; inactive = above about -39%
#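 Steps: HFFs plated, 16 h 37C; compounds added; HCMV-luciferase added to MOI 1 PFU/cell; 72 h 37C; OneGlo reagent, 5 min room temperature; luminescence read, normalized to controls.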
# Pf growth 48h: Primary qHTS for delayed death inhibitors of the malarial parasite plastid, 48 hour incubation. 5.9% of 310,000 active. P. falciparum luciferase growth in erythrocytes, 48 h. Potency, µM (titrated, usually from 28.7 µM), actives largely listed as inhibitors
#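 Luciferase-expressing parasites in RBCs, 2% Hct / 0.1% parasitemia final; RPMI 1640 + 0.5% Albumax; 37 C, 5% CO2, one generation; luminescence read-out, lower signal = inhibition.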
# Sm TGR block: qHTS Assay for the Inhibitors of Schistosoma Mansoni Peroxiredoxins | Potency, µM (doses to about 114 µM), hits mostly inhibitors | purified TGR, DTNB reduction, TNB absorbance 405 nm | 3% of 360,000 active; also: nearly all actives have a fitted effect of over 60% in size
#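 TGR 20 nM + NADPH 100 uM (dispensed conc.), cpd preinc 15 min RT; start with NADPH (500 uM addition) then DTNB (15 mM addition). Kinetic TNB absorbance, 405 nm filter. Four-parameter Hill fit across titration.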
# HCV inh: qHTS Assay for Inhibitors of Hepatitis C Virus (HCV); Huh7.5.1 HCVcc-Cre infection, luciferase reporter, 44 h; Potency, µM (highest dose often 41.8 µM), usual class: inhibitors; 3.4% of 340,000 active; AID 651820, 2012
#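 1,000 cells/well; 4 h culture; + compound; + HCVcc-Cre (~0.5 moi); 44 h; luciferase substrate, RT 15 min; read 15 sec.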
# Hits are given with their value; . = inactive; ? = inconclusive; / = no result given; ! = repeats disagree; [ ] = dose if it differs, or a comment. Sampled rows, rich in hits. Any-hit rate of the full collection: about 15%. Unless noted, calls follow the shape of the dose curve; as a rule, active = well fitted curve in the direction sought with a large enough effect; inconclusive = small, poorly fitted or top-dose-only effect, or another doubt; inactive = no such curve, though single readings can be large; an effect the other way counts as inactive or inconclusive.
SMILES,Pf growth 96h,SARS PLP yeast,HCMV antiviral,Pf growth 48h,Sm TGR block,HCV inh
CCN(CC)S(=O)(=O)c1ccc2[nH]cc(C(=O)NCCC3=CCCCC3)c(=O)c2c1,.,.,-83,8.3µM,.,11µM
CN(C)S(=O)(=O)c1cccc(NC(=O)COC(=O)CCc2nc3ccccc3s2)c1,/,.,.,.,.,.
COc1cccc(-c2csc(N3CCN(C(=S)NCC(C)C)CC3)n2)c1,15µM,.,.,13µM,.,?
CCCn1c(SCC(=O)Nc2ccc3c(c2)OCO3)nc2c1c(=O)n(C)c(=O)n2C,10µM,.,.,.,.,?
Cn1c(SCC(=O)NCC2CCCO2)nc2scc(-c3ccccc3)c2c1=O (centres undefined),.,.,.,.,.,.
Cc1ccc(/C(=N\O)c2oc3c(C)c4oc(=O)cc(C)c4cc3c2C)cc1,9.3µM,.,.,?,.,5.6µM
COc1cc(C(=O)N2CCc3c([nH]c4ccccc34)C2c2ccc(C)cc2)cc(OC)c1OC (centres undefined),/,/,.,/,.,/
CC[N+](C)(CC)CCCOC(=O)C(O)(c1ccccc1)C1CCCCC1 (centres undefined),.,.,.,4.1µM,.,.
Cc1nc2cc(N3CCN(C)CC3)c(NC(=O)Cc3ccccc3)cc2c(=O)n1Cc1ccccc1,.,.,?,10µM,.,.
COCCNC(=S)N1CCN(c2nc(-c3cccc(OC)c3)cs2)CC1,?,.,.,.,.,13µM
Cc1cccc(-c2noc(CCCC(=O)NC3CCCCC3)n2)c1,.,.,.,.,.,.
c1ccc2c(c1)OCCOCCOCCOCCOc1ccccc1OCCOCCOCCO2,12µM,.,?,.,.,?
O=C(COc1cccc(Cl)c1)Nc1ccc2c(c1)CCC2,.,.,-66,.,.,?
O=C(c1ccccc1Oc1ccc([N+](=O)[O-])cc1)N1CCOCC1,.,.,.,.,.,.
COc1ccc(C(=O)/C=C/c2cn(CC(O)CN3CCN(C)CC3)c3ccccc23)cc1OC (centres undefined),11.7µM,.,-78.2,4.65µM,.,.
Cc1ccc(-n2c(=O)c3c(C)c(C(=O)N(C)C)sc3n(CC(=O)N(C)c3ccccc3)c2=O)cc1C,/,/,.,/,.,/
CCc1ccc(C(=O)NNc2cc(Cl)ccc2Cl)cc1,.,.,-68,?,.,?
CN(Cc1nc(Cc2ccccc2F)no1)Cc1cccc2ncccc12,.,.,-84.7,?,.,11.2µM
COc1ccc(-c2cc(C(=O)Nc3c(C)nn(Cc4ccc(Cl)cc4)c3C)no2)cc1,?,.,?,/,.,?
COc1ccc(-c2cc(C(=O)Nc3c(C)nn(Cc4ccccc4Cl)c3C)no2)cc1OC,.,.,.,?,.,8.9µM
Cc1ccccc1N1CCN(c2ccccc2NC(=O)/C=C\C(=O)O)CC1,/,/,.,/,/,.
COc1ccc(C(=O)Oc2ccc[nH]c2=O)cc1,.,.,.,?,.,.
COc1ccc(C2/C(=C(\O)c3cccc(OC)c3)C(=O)C(=O)N2c2ccccn2)cc1 (centres undefined),.,.,-107,?,.,.
O=C(N/N=C/c1ccco1)c1cc(-c2cccc3ccccc23)n[nH]1,.,.,.,.,.,.
O=C1CN(C(=O)c2ccc(Br)o2)C(c2ccccc2)c2cc(F)ccc2N1 (centres undefined),12µM,.,.,/,?,.
SMILES,Pf growth 96h,SARS PLP yeast,HCMV antiviral,Pf growth 48h,Sm TGR block,HCV inh
CC(C)NC(=O)C1CCC(Cn2c(=O)c3sccc3n(CC(=O)N3CCCC3)c2=O)CC1 (centres undefined),/,/,-89.2,/,.,/
Nc1sccc1C(=O)c1ccccc1,.,.,.,.,20µM,.
O=C(C1CC1)N1CC(=O)N2[C@@H](CO)[C@H](c3ccc(Br)cc3)[C@@H]2C1,/,/,.,/,/,/
Nc1ncnc(Oc2ccccc2F)c1[N+](=O)[O-],.,.,.,.,?,.
COc1ccc(S(=O)(=O)N2CCN(CC(=O)Nc3sccc3C(N)=O)CC2)cc1OC,?,.,.,?,.,?
CN(C(=O)COc1cc(=O)n(C)c2ccccc12)c1ccc(Br)cc1,10µM,.,.,?,.,.
CCN1CCN(CCCN(Cc2cccs2)C(=S)Nc2ccccc2C)CC1,.,.,.,.,.,.
Cn1c(=O)c2c(SCC(=O)N3CCCC3)nc(CC(C)(C)C)nc2n(C)c1=O,13µM,?,.,.,.,.
COc1cc(OC)c(N(C)C(=O)c2nn(C)c3c2CSc2ccccc2-3)cc1Cl,/,/,.,/,.,/
COC(=O)c1ccc2c(=O)[nH]c(COC(=O)c3c(-c4ccccc4)noc3C)nc2c1,?,.,.,.,.,?
CS(=O)(=O)Nc1ccc(-c2cncc3nccn23)cc1,/,/,.,/,/,/
CCc1nnc(NC(=O)CSc2nc3ccc(OC)cc3[nH]2)s1,.,.,.,.,/,.
CCOc1ccc(/C=C/C(=O)Nc2ccc3nc(N(CC)CC)cc(C)c3c2)cc1OC,/,/,.,/,.,/
Cc1cc(-c2ccccc2)nc(N/N=C/c2ccc(N(C)C)cc2)n1,/,/,.,/,/,12.6µM
O=C(Cn1ncc2c3ccccc3n(Cc3ccc(Cl)cc3)c2c1=O)NCCCN1CCCC1=O,13µM,.,.,.,.,.
Cc1ccc(C)n1-n1cnc2sc(-c3ccccc3)cc2c1=O,.,.,.,?,.,22µM
CC(O)/C=C/c1ccc2ccccc2n1 (centres undefined),/,.,?,.,.,11µM
O=C(O)C(c1ccccc1)C(O)C1CCCC1 (centres undefined),/,/,.,/,/,.
COc1ccccc1C(NC(=O)CC(C)C)c1c(O)ccc2ccccc12 (centres undefined),.,.,.,?,.,.
Nn1c(SCC(=O)N2CCCC2=O)nnc1-c1cccs1,.,.,.,.,.,.
Cc1cc(C)c(NC(=S)NC(NC(=O)c2ccccc2)C(Cl)(Cl)Cl)c(C)c1 (centres undefined),.,.,?,3.3µM,.,.
O=C(CN1C(=O)COc2ccc(Cl)cc21)Nc1ccccn1,?,.,.,.,.,.

# Screening results (PubChem BioAssay)
